Assay outcomes as filed in PubChem.
The list is not random: actives were taken first. Their share in the collection is about 11%.
NPSR antag = qHTS Assay for Antagonists of the Neuropeptide S Receptor: cAMP Signal Transduction. CHO-NPSR cells, cAMP TR-FRET, antagonist mode. Potency, µM (series often up to 38.3 µM), actives largely listed as inhibitors. hit rate 1% among 220,000. AID 1461, 2008. Q6W5P4; active = well fitted curve in the direction sought with a large enough effect; inconclusive = small, poorly fitted or top-dose-only effect, or another doubt; inactive = no such curve, though single readings can be large; an effect the other way counts as inactive or inconclusive; also: nearly all actives have a fitted effect of over 50% in size
Target sequence (Q6W5P4 whole entry, looked up): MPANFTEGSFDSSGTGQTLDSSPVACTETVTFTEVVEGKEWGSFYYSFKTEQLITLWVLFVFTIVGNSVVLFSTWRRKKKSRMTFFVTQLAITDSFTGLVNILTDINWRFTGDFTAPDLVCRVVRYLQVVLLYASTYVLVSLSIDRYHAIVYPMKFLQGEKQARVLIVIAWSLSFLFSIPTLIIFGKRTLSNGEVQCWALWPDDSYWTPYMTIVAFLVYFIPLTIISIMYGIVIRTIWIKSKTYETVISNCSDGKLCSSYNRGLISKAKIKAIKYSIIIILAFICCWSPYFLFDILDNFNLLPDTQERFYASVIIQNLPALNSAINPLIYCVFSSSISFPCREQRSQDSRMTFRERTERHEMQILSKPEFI
ALDH1A1 block = qHTS Assay for Inhibitors of Aldehyde Dehydrogenase 1 (ALDH1A1). Aldehyde dehydrogenase 1A1 (Homo sapiens), P00352. Purified ALDH1A1, NADH fluorescence, propionaldehyde substrate. Potency, µM (highest dose often 75.3 µM), usual class: inhibitors. hit rate 7.3% among 220,000. AID 1030, 2008
IMPase inh = qHTS Assay for Identifying the Cell-Membrane Permeable IMPase Inhibitors; inhibition (IP1 accumulation), % at 46.1 µM; Inositol monophosphatase 1 (Rattus norvegicus), P97697; CHO-M1 cells, IP1 accumulation, HTRF TR-FRET ratio; AID 901, 2007; 120,000 tested, under 10 active; active = well fitted curve in the direction sought with a large enough effect in the signal ratio, not every such curve was filed as active; inconclusive = small, poorly fitted or top-dose-only effect, or a change in a side signal; inactive = no such curve, though single readings can be large or run the other way; the % refers to the signal ratio;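 also: cells stimulated with carbachol in lithium chloride buffer; higher means more IMPase inhibition seen as more IP1 and lower FRET ratio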
Target sequence (P97697 whole entry, looked up): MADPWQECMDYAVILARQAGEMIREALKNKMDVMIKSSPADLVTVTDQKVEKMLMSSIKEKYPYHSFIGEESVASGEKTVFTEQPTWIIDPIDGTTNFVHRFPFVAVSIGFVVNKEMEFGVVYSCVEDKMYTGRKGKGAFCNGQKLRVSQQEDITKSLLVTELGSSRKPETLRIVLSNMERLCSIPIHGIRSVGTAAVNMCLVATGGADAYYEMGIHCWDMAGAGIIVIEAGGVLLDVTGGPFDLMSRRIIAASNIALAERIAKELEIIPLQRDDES
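CHO-M1 cells (CHO stably expressing M1 receptor), compound up to 46 uM final, stimulated with carbachol (50 uM as added) in buffer with 50mM LiCl, pH 7.4, 30 min at 37C. Cytosolic IP1 read by TR-FRET; AC50 from Hill fits.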
PNC inhibitor = High Content Assay for Compounds that inhibit the Assembly of the Perinucleolar Compartment | PC3M PTB-GFP, PNC prevalence imaging, 16 h; hits give low values | activity change (PNC), negative = inhibition, % at 10 µM | hit rate 3.1% among 140,000;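 active = readout at or below -70, meaning at least 70% loss of cells showing the perinucleolar compartment, a nuclear body marking cancer cells; inconclusive = readout between -30 and a set limit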
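Read-out is percentage of cells bearing a perinucleolar compartment, from automated 20x imaging of fixed, Hoechst-stained PC3M PTB-GFP cells. Cells were seeded 4 h, then exposed 16 h to compound (23 nl of library stock) in duplicate plates.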
HPGD block = qHTS Assay for Inhibitors of HPGD (15-Hydroxyprostaglandin Dehydrogenase); purified HPGD, NADH fluorescence kinetic, PGE2 substrate; Potency, µM, most hits filed as inhibitors; hit rate 4.3% among 150,000
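NADH formation kinetics: reaction with 30 uM PGE2 and 1 mM NAD+ (final), 20 nM enzyme, Tris-HCl pH 8 with Tween 20, after 15 min compound preincubation at room temperature. Fluorescence change, last versus first of five reads.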
IMPase Li cell = qHTS Assay for Identifying the Cell-Membrane Permeable IMPase Inhibitors: Potentiation with Lithium; CHO-M1 cells, IP1 TR-FRET (IP-One), carbachol + lithium; Potency, µM (top dose mostly 59.4 µM), usual class: inhibitors; hit rate 0.35% among 210,000; active = well fitted curve in the direction sought with a large enough effect; inconclusive = small, poorly fitted or top-dose-only effect, or another doubt; inactive = no such curve, though single readings can be large; an effect the other way counts as inactive or inconclusive;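 also: IP1 builds up when IMPase is blocked and the TR-FRET signal falls; nearly all actives have a fitted effect of over 50% in size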
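CHO-M1, 2000 cells/well, 16–30 h culture; cpd + low Li+, 30 min 37C; lysis with d2-IP1/Eu-anti-IP1 Ab, 10 min RT; TR-FRET 665/620 ratio and 620 channel; AC50 via Hill.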
Numbers stand for hits; ! = not active in a repeat; [ ] = another dose, or the depositor's remark. Unless noted, calls follow the shape of the dose curve; as a rule, active = well fitted inhibition curve with a large enough effect (not every such curve was filed as active); inconclusive = small, poorly fitted or top-dose-only effect, or another doubt; inactive = no such curve, though single readings can be large or run the other way.

For O=C(COC(=O)Cn1cnc2ccccc21)Nc1ccc2c(c1)OCCO2 the results were NPSR antag inactive, ALDH1A1 block 28.2µM, IMPase inh inactive, PNC inhibitor inactive, HPGD block inactive and IMPase Li cell inactive.
`N#C/C(=C\c1ccc(-c2ccccc2[N+](=O)[O-])o1)C(=O)Nc1nc(-c2cccs2)cs1` gave NPSR antag inactive, ALDH1A1 block 1.78µM, IMPase inh inactive, PNC inhibitor inactive, HPGD block inactive and IMPase Li cell inactive.
For c1ccc2c(c1)OC(CCCN1CCCCC1)c1ccccc1S2 (stereo not given) the results were NPSR antag inconclusive, ALDH1A1 block inactive, IMPase inh inactive, PNC inhibitor -100, HPGD block inactive and IMPase Li cell inactive.
C#CC(C)(C)NC(=S)NC1CC2C=CC1C2 (stereo not given) was read as NPSR antag inactive.
For CC(C)COC(=O)C(C#N)c1nc2ccccc2nc1N1CCN(Cc2ccccc2)CC1 (stereo not given) the results were NPSR antag inactive, ALDH1A1 block 13µM, IMPase inh inactive, PNC inhibitor inactive, HPGD block inactive and IMPase Li cell inactive.
Cc1ccc(S(=O)(=O)NCc2nnc(SCC(=O)Nc3cccc(C)c3C)n2C)cc1 was read as NPSR antag inactive, ALDH1A1 block inactive, IMPase inh inactive, PNC inhibitor inactive, HPGD block inactive and IMPase Li cell inactive.
Screening O=C(NC1CCCCC1)N(Cc1ccccc1)Cc1ccco1 returned NPSR antag inconclusive, ALDH1A1 block inconclusive, IMPase inh inactive, PNC inhibitor inconclusive, HPGD block inactive and IMPase Li cell inactive.
`C/C(=N\NC(=O)CSc1nc2ccccc2o1)c1ccc(O)cc1` gave NPSR antag inactive, ALDH1A1 block 24µM and IMPase Li cell inactive.
Screening CCOC(=O)CNS(=O)(=O)c1ccc(C)cc1 returned NPSR antag inactive, ALDH1A1 block inactive, PNC inhibitor -113, HPGD block inactive and IMPase Li cell inactive.
`CCc1ccc2[nH]c(=O)c(CN(Cc3ccc4c(c3)OCO4)C(=O)c3ccco3)cc2c1` gave NPSR antag inconclusive, ALDH1A1 block inactive, IMPase inh inactive, PNC inhibitor inconclusive, HPGD block inactive and IMPase Li cell inactive.
COc1ccc2ccccc2c1C1CC(=O)N2CN(C3CCCCC3)CSC2=C1C#N (stereo not given) was read as NPSR antag inactive, ALDH1A1 block 28.2µM, IMPase inh inactive, PNC inhibitor inactive, HPGD block 17.8µM and IMPase Li cell inactive.
`Cc1nc(CSc2nsc(C)c2C#N)cs1` gave NPSR antag inactive, ALDH1A1 block inactive and IMPase Li cell inactive.
Screening COC(=O)c1cn(-c2ccccc2)nc1-c1ccncc1 returned NPSR antag inactive, ALDH1A1 block inconclusive, IMPase inh inactive, PNC inhibitor inactive, HPGD block inactive and IMPase Li cell inactive.
COc1ccc(C(=O)c2c(C)c3cc(C)ccc3n2CC(O)CN2CCOCC2)cc1 (stereo not given) was read as NPSR antag inactive, ALDH1A1 block 11µM, PNC inhibitor inconclusive, HPGD block inactive and IMPase Li cell inactive.
CC(/C=N/NC(=O)CSc1nc2ccccc2n1C)=C\c1ccco1 was read as NPSR antag inactive, ALDH1A1 block 13µM, PNC inhibitor inactive, HPGD block inactive and IMPase Li cell inactive.
Cc1cc(C)cc(N(CCC(=O)O)S(=O)(=O)c2ccc3ccccc3c2)c1 was read as NPSR antag inactive, ALDH1A1 block inactive, PNC inhibitor inactive, HPGD block inactive and IMPase Li cell inactive.
COc1ccc(C2=NOC(C(=O)Nc3ccc(C(C)=O)cc3)C2)cc1OC (stereo not given) was read as NPSR antag inactive, ALDH1A1 block inactive, IMPase inh inactive, PNC inhibitor inconclusive, HPGD block inconclusive and IMPase Li cell inactive.
CCC(CC)C(=O)c1c[nH]c(C(=O)NN)c1 was read as NPSR antag inactive, ALDH1A1 block 7.9µM and IMPase Li cell inactive.
`CCOCCCNC(=O)c1ccc2c(c1)ncn2C1CCCC1` gave NPSR antag inactive, ALDH1A1 block inconclusive, IMPase inh inactive, PNC inhibitor inactive, HPGD block 17.8µM and IMPase Li cell inactive.
`C=CCn1c(NC(=O)CC)c(C(=O)OCC)sc1=S` gave NPSR antag inactive, ALDH1A1 block inconclusive, IMPase inh inactive, PNC inhibitor inactive, HPGD block 20µM and IMPase Li cell inactive.
For CCC(C)(C)n1nnnc1C(c1cccc(C#N)c1)N1CCN(c2cccc(C)c2C)CC1 (stereo not given) the results were NPSR antag inconclusive, ALDH1A1 block inactive, IMPase inh inactive, PNC inhibitor inconclusive, HPGD block inactive and IMPase Li cell inactive.
Screening CC(C)CCCCCCNC(=S)Nc1ccc(S(=O)(=O)N2CCOCC2)cc1 returned NPSR antag inconclusive, ALDH1A1 block inconclusive, PNC inhibitor inconclusive, HPGD block inactive and IMPase Li cell inactive.
For Cc1ccc(-c2[nH]ncc2/C=C(\C#N)C(=O)NC2CCCCC2)cc1 the results were NPSR antag inconclusive, ALDH1A1 block inconclusive, IMPase inh inactive, PNC inhibitor inactive, HPGD block inactive and IMPase Li cell inactive.
Screening Cc1c(Cc2ccccc2)sc(NC(=O)c2ccco2)c1C(N)=O returned NPSR antag inactive, ALDH1A1 block inconclusive, IMPase inh inactive, PNC inhibitor -111.1, HPGD block inconclusive and IMPase Li cell inactive.
CCN(CC)c1ccc(/C=C2\C(=O)c3ccc(C(=O)O)cc3C2=O)cc1 was read as NPSR antag inactive, ALDH1A1 block 3.16µM, PNC inhibitor inconclusive, HPGD block 2.82µM and IMPase Li cell inactive.
For Cc1cc(C)cc(NC(=O)CSc2nnc(Cn3c(=O)sc4ccccc43)n2C)c1 the results were NPSR antag inactive, ALDH1A1 block inactive, IMPase inh inactive, PNC inhibitor inactive, HPGD block inactive and IMPase Li cell inactive.
For COc1cc2ccc(=O)oc2cc1O the results were ALDH1A1 block inconclusive, IMPase inh inactive, HPGD block inconclusive and IMPase Li cell 10µM!.
For CCc1c(C(C)S(=O)(=O)c2ccc(C)cc2)[nH]c(=O)n1-c1ccc(C)cc1 (stereo not given) the results were NPSR antag inactive, ALDH1A1 block inconclusive, IMPase inh inactive, PNC inhibitor inactive, HPGD block inactive and IMPase Li cell inactive.
